The text below walks through data of PubChem BioAssay (NCI).

Experiment in all cases: NCI-60 one-dose screen, 48 h (100 = growth as untreated, 0 = no growth, -100 = all killed)
Common to all, as to details: 10 µM unless noted

Test [1] relates to HCT-15 colon.
For test [2], the system named is HT29 colon.
Test [3] concerns SNB-75 CNS.
For test [4], the system named is SNB-19 CNS.
The test system of test [5] is U251 CNS.
The subject of test [6] is SK-MEL-5 melanoma.
The test system of test [7] is UACC-62 melanoma.
Test [8] concerns LOX IMVI melanoma.
For test [9], the system named is SK-MEL-28 melanoma.
Test [10] has as its system PC-3 prostate.

About 83,000 compounds went through this panel and 20% of them were active in at least one assay; those are over-represented in the sample as a whole.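 Assay: single dose, 48 h. Readout: percent growth (0 = no net growth; negative = cell death). Active: <10.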 A number with no mark means an inactive call. Calls of active or inactive are those of the source.

Turning to `CC(C)(C)c1ccc(C(=O)Nc2sc3c(c2C(N)=O)CCC(O)C3)cc1` (centres undefined), the growth in test [1] was 6.55% (active); in test [2], 2.76% (active); in test [3] it was 98.1%; in [4] it was 64.9%; in test [5], 54%; in test [6] it was 38.5%. Moreover, the growth in test [7] was 39.4%; in test [8] it was -70% (active); in test [9] it was 49.3%.
Take `CNC(=O)c1c(NC(=O)c2ccccc2C(F)(F)F)sc2c1CCC(=O)C2`: the growth in test [1] is 9.11% (active); in test [2], 26.5%; in test [3], 93.1%; in test [4], 41.1%; in test [10] it was 14.8%; in [6], -17.1% (active). The growth is 16.6% in [7] and 22% in test [8].
With `COc1cc(-c2nn(C(C)(C)C)cc2-c2ccnc(NCCCNS(=O)(=O)c3ccc(Cl)cc3)n2)ccc1Cl`, the growth is 51.5% in test [1]; 49.4% in [2]; 41.7% in test [3]; 87.1% in test [4]; 77.3% in [5]; 77% in [6]. Moreover, the figures for the growth in [7], in test [8] and in [9] were 61.7%, 65.4% and 84.2%, respectively.
`COc1cc(OC)c(S(N)(=O)=O)cc1C(C)=O`: the growth in [1] was 103%; in [2], 103%; in [3], 130%; in test [4], 101%; in test [5], 105%; in [8] it was 105%. Moreover, the growth in test [9] was 107%.
As for `NS(=O)(=O)c1ccc(-n2cc(CN3CCCCC3)nn2)cc1`, the growth in test [1] is 107%; in test [2], 96.7%; in [3], 92.8%; in [4] it was 102%; in [5], 104%; in [6], 99.6%. Further, the values for the growth in test [7], in [8] and in [9] were 97.4%, 101% and 109%, respectively.
On to `CC(=O)c1cc(C(=O)N2c3ccccc3Sc3ccccc32)n2ccc3ccccc3c12`, for which the growth in test [1] is 29.2%; in test [2] it was 14.8%; in test [3] it was 34.6%; in [4] it was 49.1%; in test [10], 37.6%; in test [6], 37.3%. In addition, the growth in [7] is 21.4%; in test [8], 41.4%; in test [9] it was 62.7%.
With `O=c1[nH]c2ccccc2cc1CSc1ccccc1Nc1nccc(-c2ccc(Cl)cc2)n1`, the growth in test [1] was 101%; in test [2], 109%; in test [3], 71.7%; in test [4], 98.8%; in [5], 104%; in test [6] it was 96.6%. Further, the growth in [7] is 77.1%; in [8], 96.3%; in [9], 107%.
On to `O=C(Nc1nonc1-c1ccccc1)c1ccc(C(F)(F)F)cc1`, for which the growth in test [1] was 80.6%; in test [2] it was 103%; in test [3], 104%; in test [4], 62%; in [5] it was 70.1%; in test [6], 65.6%. Besides, the growth in test [7] is 56%; in test [8] it was -46.7% (active); in test [9], 77.5%.
In the case of `COc1cc(C2N=C(NNc3ccccc3)NC(C)=C2C(C)=O)ccc1O` (centres undefined), the growth was 81% in test [1]; 115% in test [2]; 88.6% in test [3]; 93.3% in [4]; 100% in [5]; 104% in test [6]. Further, the growth in test [8] is 66.3%; in [9], 101%.
In the case of `CN1CCN(Cc2ccc(NC(=O)c3cncc(C#Cc4cnc5ccc(N6CCN(C)CC6)nn45)c3)cc2C(F)(F)F)CC1`, the growth was -57% (active) in test [1]; -41.6% (active) in [2]; -68.9% (active) in [3]; -29.3% (active) in test [4]; -18.6% (active) in test [10]; 90.5% in [6]. Besides, the growth in test [7] was 92.2%; in test [8], -93.1% (active).
As for `c1ccc(C(c2nc3ncncc3[nH]2)N2CSc3nc4ncncc4n3C2)cc1` (centres undefined), the growth in [1] was 80.4%; in test [2], 42.7%; in test [3], 45%; in [4], 96.9%; in test [5], 92.1%; in [6] it was 85.1%. Moreover, the growth in test [7] was 27.5%; in [8], 13.2%; in test [9], 98.4%.
